The values that follow come from PubChem BioAssay AID651946 (Broad Institute, 2012).

Entries with a potency or affinity are not part of this list. Active and inactive are the calls of the source.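 Rule for the calls: active = toxic compound whose fitted half-effect dose of signal loss is at most twice its top tested dose; inconclusive = flat fit losing 30 to 70% signal, or poor fit; inactive = the rest.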

This test is described as follows: cytotoxicity in HeLa cells, dose response, cytotoxicity control, cell-based, plate reader, dry powder (AID 651946). As to conditions: HeLa viability, ATP luminescence (CellTiter-Glo), 48 h; series mostly up to 26 µM. (In general: Cellular ATP, detected with luciferase, serves as a proxy for viable cell number.)
On to `c1ccc(CSc2nnc(C3CCCC3)o2)cc1`, for which the compound was called inactive.

Turning to `CN(C)CCSc1nnc(-c2ccccc2)o1`, the result was inactive. The same measure for `c1ccc(-c2ccc(CSc3nnc(-c4ccccc4)o3)cc2)cc1`: “inactive”; for `Fc1ccc(CSc2nnc(-c3cccnc3)o2)cc1`: “inactive”; for `Fc1cccc(-c2nnc(SCc3ccccc3)o2)c1`: “inactive”. Next, `COCCSc1nnc(-c2ccccc2)o1`: “inactive”. As to `c1ccc(CSc2nnc(-c3cnco3)o2)cc1`, the call was inactive. Turning to `Clc1ccc(CSc2nnc(-c3ccccc3)o2)cc1`, the compound was called inactive. In the case of `Fc1ccc(Cn2cc(CSc3nnc(C4CCCC4)o3)nn2)cc1`, the call was inactive. Next, `Cc1cccc(CSc2nnc(-c3ccccc3)o2)c1`: “inactive”. For the compound `Clc1ccccc1CSc1nnc(-c2ccccc2)o1`, the compound was called inactive. Next, `FC1(F)CN(CCSc2nnc(-c3ccccc3)o2)C1`: “inactive”; `FC(F)(F)CNCCSc1nnc(-c2ccccc2)o1`: “inactive”.

As to `Cc1ccccc1CSc1nnc(-c2ccccc2)o1`, the call was inactive. Next, `CS(=O)(=O)c1ccc(-c2nnc(SCc3ccccc3)o2)cc1`: “inactive”; `CSc1nnc(-c2ccccc2)o1`: “inactive”. On to `Clc1cccc(CSc2nnc(-c3ccccc3)o2)c1`, for which the call was inactive. `Fc1cccc(-c2nnc(SCc3ccccn3)o2)c1`: the call was inactive. Next, `Cc1ccc(CSc2nnc(-c3ccccc3)o2)cc1`: “inactive”; `CS(=O)(=O)c1ccccc1-c1nnc(SCc2ccccc2)o1`: “inactive”. Take `c1ccc(Cn2cc(CSc3nnc(-c4ccccc4)o3)nn2)cc1`: the outcome was inactive. As for `c1ccc(CCc2nnc(-c3ccccc3)o2)cc1`, the outcome was inactive. Next, `c1ccc(-c2nnc(SCc3cccnc3)o2)cc1`: “inactive”. As for `N#Cc1ccc(-c2nnc(SCc3ccccc3)o2)cc1`, the result was inactive.

Take `COc1ccccc1-c1nnc(SCc2ccccc2)o1`: the call was inactive. With `c1ccc(CSc2nnc(-c3ccncc3)o2)nc1`, the call was inactive. Take `c1ccc(Cn2cc(CSc3nnc(C4CCC4)o3)nn2)cc1`: the compound was called inactive.

`c1ccc(CSc2nnc(C3CCCCC3)o2)cc1`: the compound was called inactive. With `c1ccc(CSc2nnc(-c3ccc(-c4ccccc4)cc3)o2)cc1`, the compound was called inactive. On to `c1ccc(CNc2nnc(-c3ccccc3)o2)cc1`, for which the compound was called inactive.

For the compound `FC(F)(F)Oc1ccc(CSc2nnc(-c3ccccc3)o2)cc1`, the outcome was inactive. The same measure for `[O-][n+]1ccccc1CSc1nnc(-c2ccccc2)o1`: “inactive”; for `c1ccc(CSc2nnc(-c3cscn3)o2)cc1`: “inactive”; for `c1ccc(CSc2ncc(-c3ccccc3)o2)cc1`: “inactive”. Turning to `c1ccc(CSc2nnc(-c3cc4ccccc4o3)o2)cc1`, the result was inactive.

For `CS(=O)(=O)c1ccccc1CSc1nnc(-c2ccccc2)o1`, the compound was called inactive.
